LDHA inh – LDHA (human) enzyme inhibition. purified LDHA, NADH/diaphorase-resazurin fluorescence; stronger effect = lower value. activity change, % (values are at about 110 or 230 µM). P00338. actives 0.15% (n = 480,000). AID 1347041; in the data active means activity change below about -30%; inconclusive means mostly about -25% to -30%;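 further: plate controls were DMSO wells for no effect and wells without enzyme for full effect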
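Remaining NADH was detected by diaphorase (0.133 mg/mL) converting 37 µM resazurin to fluorescent resorufin, read at 0 and 20 minutes. The preceding 5-minute room-temperature reaction used 2 nM LDHA, 0.2 mM sodium pyruvate and 0.06 mM NADH at pH 7.4.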
GLP1R cytotox – cytotoxicity counter-screen for GLP-1 receptor inverse agonists; AID 624418; HEK293 cAMP-luciferase reporter cells, luminescence, 24 h; Potency, µM (highest dose often 38.3 µM), without a hit: top-dose activity change, negative = inhibition, actives largely listed as inhibitors; actives 0.13% (n = 410,000);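 further: loss of luciferase light is scored as toxicity; potency means the concentration at half of the fitted maximal effect; on the % scale 0 is the no-effect control and ±100 the full control effect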
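MLSMR compounds, 24 hr on cells at 37 deg C/5% CO2; luminescence after luciferase reagent (12 min RT). Inhibition counted as the undesired cytotoxic outcome.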
GLP-1R inv ag – acts as inverse agonist at human GLP-1 receptor | HEK293 GLP-1R CRE-luciferase, luminescence, 24 h; GLP-1R form is constitutively active | actives 1.6% (n = 410,000) | Potency, µM (titrated, usually from 38.3 µM), for inactives: top-dose activity change, negative = inhibition, actives largely listed as inhibitors | P43220 | AID 624417; further: potency means the concentration at half of the fitted maximal effect; on the % scale 0 is the no-effect control and ±100 the full control effect; nearly all actives have a fitted effect of over 55% in size
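Readout was luciferase luminescence, measured 12 min after detection reagent at room temperature. Beforehand, GLP-1R reporter HEK293 cells had sat 12 h, then received compounds for 24 hr at 37 deg C.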
PTHR1 ag – activates the human parathyroid hormone receptor PTHR1; Q03431; HEK293 GP2 PTHR1 cells, GloSensor cAMP luminescence, 1 h; Potency, µM (titrated, usually from 115 µM), inactives show at the top dose activation, hits mostly activators; actives 0.075% (n = 410,000); further: potency means the concentration at half of the fitted maximal effect; nearly all actives have a fitted effect of over 55% in size
Target sequence (Q03431 whole entry, looked up): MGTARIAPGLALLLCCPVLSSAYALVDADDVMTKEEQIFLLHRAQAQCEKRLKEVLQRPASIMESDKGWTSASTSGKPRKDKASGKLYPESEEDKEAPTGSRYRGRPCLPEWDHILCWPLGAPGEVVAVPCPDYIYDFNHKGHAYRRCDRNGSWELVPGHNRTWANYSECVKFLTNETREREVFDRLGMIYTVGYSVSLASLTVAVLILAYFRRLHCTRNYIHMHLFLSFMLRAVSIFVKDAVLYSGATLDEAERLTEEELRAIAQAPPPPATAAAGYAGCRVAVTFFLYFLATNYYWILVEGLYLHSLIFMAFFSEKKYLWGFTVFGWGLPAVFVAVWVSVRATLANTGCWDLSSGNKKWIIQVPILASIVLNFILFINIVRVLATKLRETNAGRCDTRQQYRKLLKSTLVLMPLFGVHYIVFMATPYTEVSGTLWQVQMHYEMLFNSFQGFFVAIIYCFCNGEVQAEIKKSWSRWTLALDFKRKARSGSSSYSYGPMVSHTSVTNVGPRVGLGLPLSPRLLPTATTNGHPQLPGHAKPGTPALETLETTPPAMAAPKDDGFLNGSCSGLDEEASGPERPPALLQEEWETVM
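HEK-293-derived GP2 cells expressing PTHR1 and a GloSensor cAMP reporter, 3,000/well, plated overnight, given luciferin plus IBMX (each 0.5 mM as added) for 1 h at 37 °C, then compound for 1 h at 37 °C. Luminescence was read after 15 min at room temperature.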
GLP-1R agonist – GLP-1 receptor (human) agonism | P43220 | HEK293 GLP-1R CRE-luciferase, luminescence, 4-6 h; cells express a hypersensitive GLP-1R form | Potency, µM (doses to about 45.6 µM), inactives show at the top dose activation, usual class: activators | actives 0.007% (n = 380,000) | AID 624172; further: potency means the concentration at half of the fitted maximal effect; % of control where 0% means no effect
mIDH1 inhibitor – blocks human mutant IDH1 R132H enzyme | O75874 | IDH1-R132H enzyme, NADPH consumption, diaphorase/resazurin fluorescence | Potency, µM (highest dose often 76.6 µM), for the others: top-dose activity change, negative = inhibition, most hits filed as inhibitors | actives 0.093% (n = 390,000); further: potency means the concentration at half of the fitted maximal effect; on the % scale 0 is the no-effect control and ±100 the full control effect; nearly all actives have a fitted effect of over 65% in size
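IDH1-R132H (0.5 ug/mL) preincubated 30 min with compound, then NADPH (0.016 mM) and alpha-KG (2 mM) added; 80 min at RT, pH 7.5. Remaining NADPH coupled via diaphorase/resazurin to fluorescence (540/590 nm); concentration-response curves normalized to no-enzyme control.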
Starred values were filed as active, the others as inactive; i = inactive; ? = inconclusive; · = not tested or not shown; ! = not confirmed by another sample; [ ] = another dose, or the depositor's remark. Compounds with a hit are over-represented: about 1.7% of the library has one in this group of screens. Unless noted, the call rests on the fitted dose curve; in most records, active means well fitted curve in the direction sought with a large enough effect; inconclusive means small, poorly fitted or top-dose-only effect, or another doubt; inactive means no such curve, though single readings can be large; an effect the other way counts as inactive or inconclusive.

SMILES	LDHA inh	GLP1R cytotox	GLP-1R inv ag	PTHR1 ag	GLP-1R agonist	mIDH1 inhibitor
CCOC(=O)c1ccc(NC(=S)N2CCN(C)CC2)cc1	-2.8	13.3%	-22.2%	4.2%	2.0%	-2.8%
COc1cc2sc3ccc(C#CC4(O)CCCCC4)cc3c(=O)c2cc1OC	4.7	-1.9%	?	-46.6%	-0.8%	-3.2%[38.3 µM]
O=C(NCC1CCCO1)c1ccc2c(c1)N(Cc1ccc(Cl)cc1)CCS2 (stereo unspecified)	8.6	-16.8%	10µM*	-17.3%	8.0%	6.2%
O=C(Oc1ccccc1Cl)c1ccccc1	-5.5	11.5%	6.2%	-27.3%	6.3%	9.0%
O=C(O)c1ccccc1-c1ccccc1C(=O)Nc1ccccc1	-4.4	-12.9%	-2.2%	3.3%[57.5 µM]	-11.1%	-1.8%
O=C1CC(=C(c2ccccc2)c2ccccc2)C(=O)N1CCCCN1CCN(c2ccccc2)CC1	4.5	?	1.26µM*	i	-1.2%	5.6%
Cc1ccc(Sc2c(C)nn(C(=O)C3CCCN3S(=O)(=O)c3ccccc3)c2C)cc1 (stereo unspecified)	1.6	·	·	·	·	·
Cc1ncoc1C(=O)NC1CCCc2c1cnn2-c1ccc(C(C)(C)C)cc1 (stereo unspecified)	0.2	11.4%	5.01µM*	-55.0%	4.7%	5.4%
CC(C)CNC(=O)c1ccccc1NC(=O)CCSc1ccccc1	0.1	-8.7%	7.08µM*	i	24.6%	0.0%
Cc1ccc2nc(C3CCCN(C(=S)Nc4cccc(C)c4C)C3)[nH]c2c1 (stereo unspecified)	-20.2	11.2µM*	?	i	-8.2%	6.3%
CCC(Oc1ccc(F)cc1)C(=O)Nc1cc(-c2ccc(C)cc2)no1 (stereo unspecified)	0.5	4.4%	?	-12.2%	·	-4.9%
O=C(NCCn1cc(SCc2ccccc2)c2ccccc21)c1c(F)cccc1F	3.4	3.2%	10µM*	-38.0%	11.9%	9.1%
C=C(C)CNC(=S)N/N=C/c1ccc(N2CCOCC2)cc1	-6.5	?	10µM*	-27.0%	22.3%	-6.1%
CCOc1ccc2ccccc2c1C(=O)N1CCN(c2ccccc2)CC1	-8.3	?	7.94µM*	i	7.2%	1.9%
COC(=O)c1ccc(NC(=O)CN(Cc2ccccc2)S(=O)(=O)c2ccc(C)cc2)cc1	-4.8	2.3%	10µM*	-5.6%	·	0.0%
Cc1ccc2oc(-c3ccccc3F)cc(=O)c2c1	-6.9	·	·	·	·	·
Cc1c(Cl)cccc1NC(=O)CN1CCC2(CC1)OCCO2	-6.5	·	·	·	·	·
Cc1ccc(S(=O)(=O)c2ccc([N+](=O)[O-])cn2)cc1	9.0	?	7.94µM*	-21.9%	-4.0%	13.9%
Cc1nn(C(C)C(=O)NCCCN2CCCCC2C)c(=O)c2c1sc1ccccc12 (stereo unspecified)	-12.1	0.2%	-11.8%	i	8.8%	-3.1%
CNC(=S)N(CCc1c(C)[nH]c2ccc(C)cc12)Cc1ccco1	0.4	1.9%	10µM*	i	12.1%	2.8%
CCn1c(N2CCN(Cc3c(F)cccc3Cl)CC2)nc2c1c(=O)[nH]c(=O)n2C	8.1	·	·	·	·	·
COc1ccccc1CNC(=O)NC(c1ccccc1)c1ccccc1	5.2	·	·	·	·	·
COc1ccccc1C1CC(c2ccc(NS(C)(=O)=O)cc2)=NN1C(=O)c1ccccc1 (stereo unspecified)	-11.5	6.4%	-19.9%	-12.8%	5.3%	-4.1%
CCOc1ccccc1N(C)S(=O)(=O)c1ccc2[nH]cc(C(=O)N(CCOC)CCOC)c(=O)c2c1	-7.5	4.2%	2.3%	-2.4%	7.3%	-5.0%
O=C(O)c1ccc(C(=O)O)nc1	15.6	·	·	·	·	·
SMILES	LDHA inh	GLP1R cytotox	GLP-1R inv ag	PTHR1 ag	GLP-1R agonist	mIDH1 inhibitor
CNC(=O)NC(=O)CN(C)Cc1cccc(C(F)(F)F)c1	5.3	·	·	·	·	·
CN(C)CCOc1ccccc1-c1ccccc1	?	9.1%	7.2%	i	-1.7%	7.5%
CCN(CC)S(=O)(=O)c1cccc(NC(=O)CCNC(=O)NC23CC4CC(CC(C4)C2)C3)c1	-0.4	11.3%	10µM*	-7.8%	2.9%	4.7%
CC(NCC(O)COc1ccc2ccccc2c1)c1ccccc1 (stereo unspecified)	-8.9	?	2.82µM*	-8.3%	9.7%	0.2%
COc1cc2c(cc1NC(=O)Nc1ccc(C)cc1)oc1ccccc12	-3.0	-18.1%	1.78µM*	-16.2%	-2.9%	1.6%
COc1cc(C(=O)NCCOc2cc(C)ccc2C(C)C)cc(OC)c1OC	3.7	-12.2%	3.55µM*	-32.0%	25.8%	5.0%
COc1ccccc1C(=O)Nc1ccc(OCC(=O)N2CC(C)CC(C)C2)cc1 (stereo unspecified)	-0.3	4.3%	10µM*	-68.5%	-5.1%	5.3%
CCOC(=O)C1=CN(Cc2ccco2)S(=O)(=O)N(C)C1c1ccc2ccccc2c1 (stereo unspecified)	3.3	-10.7%	10µM*	-13.9%	2.0%	1.4%[38.3 µM]
CCOC(=O)c1oc2cc(OCC)ccc2c(=O)c1-c1ccc(Br)cc1	-16.0	·	·	·	·	·
CSc1nc2sc3c(c2c(=O)n1-c1ccccc1C)CCCC3	1.6	0.2%	4.47µM*	-77.3%	·	5.9%
Nc1nccnc1C(=O)NCc1ccccc1OC(F)F	-4.0	·	·	·	·	·
O=C(CC1CCCC1)Nc1ccc(Cl)c(S(=O)(=O)N2CCOCC2)c1	0.5	-1.4%	8.91µM*	-3.0%	-4.8%	-11.3%
Fc1ccc(NC(=S)Nc2cc(-c3ccccc3)[nH]n2)cc1Cl	3.9	12.6µM*	?	-24.9%	1.5%	-0.6%
OC(Cn1cnnc1)c1ccccc1 (stereo unspecified)	-37.4*	-2.4%	9.9%	-4.9%	0.6%	-0.2%
Cc1cc(C)c2c(c1)/C(=N/NC(=S)NC1CCCCC1)CCC2	1.1	·	·	·	·	·
O=C(Nc1cc(C(F)(F)F)ccc1Cl)C(NCc1ccccc1)c1ccccc1 (stereo unspecified)	2.2	-5.5%	3.55µM*	-30.3%	0.4%	2.8%
Cc1nc2ccc(C(=O)NCc3ccccc3)cc2nc1C	21.7	·	·	·	·	·
CCCCCCCCCCCOc1ccc(C(=O)O)cc1	1.8	·	·	·	·	·
Cc1csc(CNC(=O)c2ccccn2)n1	-6.2	·	·	·	·	·
CCc1nc2c(OCc3ccc(Cl)cc3)cccn2c1N(C)C(=O)c1ccco1	-1.5	-23.2%	10µM*	-59.9%	-0.1%	·
CCOc1ccc(C(C)NC(=O)NCc2ccn[nH]2)cc1OC (stereo unspecified)	-1.7	·	·	·	·	·

High-throughput results deposited in PubChem by National Center for Advancing Translational Sciences (NCATS).
